Compound activity: PubChem, several laboratories
Sa RN4220 lethal – growth inhibition of S. aureus RN4220, primary screen, OD600 | inhibition, % (concentration not given with the values) | 0.33% of 330,000 active | 16 h; in the data active = inhibition above about 85%;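 also: plate controls were untreated cells for no effect and reference antibiotic for full effect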
PrP 5UTR inh – inhibition of PrP 5' UTR reporter expression. AID 488862, 2010. cell-based PrP 5' UTR mRNA reporter, plate reader. 0.35% of 340,000 active. inhibition, % (no concentration beside the values); in the data active = inhibition above about 52%; also: 0 = median of the neutral control wells
PfHsp40 rescue – rescue of yeast from PfHsp40 toxicity, primary screen, S. cerevisiae, ATP luminescence; S. cerevisiae expressing PfHsp40, growth rescue; 0.68% of 340,000 active; AID 504582, 2011; growth rescue, % at 12.5 µM; in the data active = growth rescue above about 28%, passing the limit was not always enough;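 also: yeast W303a lacking pdr1 and pdr3 grown in galactose medium; growth measured after three days at 30 °C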
TcdB inh – TcdB glycohydrolase inhibitors, primary screen, biochemical, single point, plate reader. inhibition, % at 9.99 µM. 0.24% of 350,000 active. AID 652162, 2013. TcdB glycohydrolase enzymatic assay; in the data active = inhibition above about 10%
Target sequence (P18177 whole entry, looked up): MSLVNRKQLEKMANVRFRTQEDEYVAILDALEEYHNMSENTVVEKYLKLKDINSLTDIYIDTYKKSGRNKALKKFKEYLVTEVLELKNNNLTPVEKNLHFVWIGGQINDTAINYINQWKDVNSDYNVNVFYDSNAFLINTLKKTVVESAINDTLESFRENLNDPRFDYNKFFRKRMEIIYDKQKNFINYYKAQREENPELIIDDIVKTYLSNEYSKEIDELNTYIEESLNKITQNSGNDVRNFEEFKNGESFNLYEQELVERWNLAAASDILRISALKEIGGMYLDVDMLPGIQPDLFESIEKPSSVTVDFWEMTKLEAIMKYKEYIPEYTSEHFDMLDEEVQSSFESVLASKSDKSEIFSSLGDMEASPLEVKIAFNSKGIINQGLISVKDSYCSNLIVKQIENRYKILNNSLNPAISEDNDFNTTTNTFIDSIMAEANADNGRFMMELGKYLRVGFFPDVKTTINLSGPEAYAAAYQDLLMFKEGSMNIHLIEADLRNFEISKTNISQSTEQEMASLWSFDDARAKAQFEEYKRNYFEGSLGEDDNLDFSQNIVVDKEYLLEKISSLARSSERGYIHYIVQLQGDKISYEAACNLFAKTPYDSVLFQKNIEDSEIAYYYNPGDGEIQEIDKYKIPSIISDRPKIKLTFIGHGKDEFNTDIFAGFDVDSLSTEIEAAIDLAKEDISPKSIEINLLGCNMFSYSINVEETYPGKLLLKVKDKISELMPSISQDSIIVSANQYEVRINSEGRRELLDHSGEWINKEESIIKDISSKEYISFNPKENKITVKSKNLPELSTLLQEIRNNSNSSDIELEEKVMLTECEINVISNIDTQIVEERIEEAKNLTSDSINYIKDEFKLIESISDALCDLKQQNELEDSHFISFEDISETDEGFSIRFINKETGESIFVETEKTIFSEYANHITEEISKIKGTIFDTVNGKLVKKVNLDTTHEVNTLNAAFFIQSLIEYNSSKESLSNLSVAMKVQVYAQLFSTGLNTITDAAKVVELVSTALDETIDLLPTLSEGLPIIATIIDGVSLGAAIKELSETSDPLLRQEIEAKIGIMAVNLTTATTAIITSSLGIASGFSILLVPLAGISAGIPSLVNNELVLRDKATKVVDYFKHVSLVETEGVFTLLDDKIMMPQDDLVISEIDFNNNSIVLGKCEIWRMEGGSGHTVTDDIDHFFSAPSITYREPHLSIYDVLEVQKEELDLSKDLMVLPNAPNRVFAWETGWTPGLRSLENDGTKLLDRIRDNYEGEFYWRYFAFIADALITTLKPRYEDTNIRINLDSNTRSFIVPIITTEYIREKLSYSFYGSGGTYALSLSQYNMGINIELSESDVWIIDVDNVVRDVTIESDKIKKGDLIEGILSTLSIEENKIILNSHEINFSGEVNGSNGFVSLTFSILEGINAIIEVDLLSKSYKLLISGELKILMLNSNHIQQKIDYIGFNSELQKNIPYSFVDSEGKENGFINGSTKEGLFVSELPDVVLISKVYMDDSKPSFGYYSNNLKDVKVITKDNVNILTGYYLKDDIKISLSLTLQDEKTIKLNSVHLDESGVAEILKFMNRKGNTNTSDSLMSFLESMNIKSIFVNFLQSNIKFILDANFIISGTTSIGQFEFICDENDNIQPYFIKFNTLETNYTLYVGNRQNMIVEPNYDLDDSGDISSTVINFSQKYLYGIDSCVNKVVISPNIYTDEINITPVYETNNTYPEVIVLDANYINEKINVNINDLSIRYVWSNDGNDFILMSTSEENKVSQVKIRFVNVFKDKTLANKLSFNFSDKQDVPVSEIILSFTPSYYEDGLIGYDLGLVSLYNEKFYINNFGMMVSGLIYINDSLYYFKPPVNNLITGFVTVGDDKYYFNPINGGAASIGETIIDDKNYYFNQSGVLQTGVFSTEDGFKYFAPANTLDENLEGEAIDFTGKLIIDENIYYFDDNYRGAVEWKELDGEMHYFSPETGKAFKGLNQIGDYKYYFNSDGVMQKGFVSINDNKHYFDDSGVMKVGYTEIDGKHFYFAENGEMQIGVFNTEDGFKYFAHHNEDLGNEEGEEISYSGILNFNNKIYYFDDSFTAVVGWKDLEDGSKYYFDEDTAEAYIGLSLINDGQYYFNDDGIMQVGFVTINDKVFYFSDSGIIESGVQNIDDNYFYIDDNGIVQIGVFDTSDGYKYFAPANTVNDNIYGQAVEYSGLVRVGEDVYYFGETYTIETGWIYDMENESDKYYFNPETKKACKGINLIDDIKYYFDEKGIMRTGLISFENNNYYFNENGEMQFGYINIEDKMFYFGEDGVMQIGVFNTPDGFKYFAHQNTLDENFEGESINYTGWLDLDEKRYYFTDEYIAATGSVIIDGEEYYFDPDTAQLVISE
ugtP null kill – growth inhibition of ugtP-null S. aureus, primary screen, RN4220 ugtP deletion, OD600 | 0.54% of 330,000 active | AID 1259309, 2017 | growth inhibition, % (no concentration beside the values) | 16 h; in the data active = growth inhibition above about 68%;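 also: plate controls were untreated wells for no effect and antibiotic for full effect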
Starred values were filed as active, the others as inactive; . = not tested or not shown; ! = not active in a repeat. A selection: hits, their analogues and other compounds. The true share with any hit is near 1.2%.

SMILES	Sa RN4220 lethal	PrP 5UTR inh	PfHsp40 rescue	TcdB inh	ugtP null kill
CCC(=O)NC(c1cc(Cl)c2cccnc2c1O)C(C)C (stereo not drawn)	-3	18	247*	-1	-18
CC(C)(C)CN1C(=O)C(=O)NCC1Cc1ccc(O)cc1 (stereo not drawn)	97*!	.	.	.	98*!
Nc1nnc(SCC(=O)c2ccc([N+](=O)[O-])cc2)s1	95*	-28	0	0	54
CO/N=C/CC(=O)c1ccc(-c2ccccc2)cc1	.	-24	-1	1	.
CC(=NNc1ccc2ccccc2n1)c1ccccn1	.	.	.	0	.
C[C@@H]1CCCCO[C@@H](CN(C)S(=O)(=O)c2ccc(F)cc2)[C@@H](C)CN([C@@H](C)CO)C(=O)c2cc(NS(C)(=O)=O)ccc2O1	.	.	.	-1	.
S=C1NC[C@H](c2ccccc2)N1CCCCC1CCCCC1	.	-21	330*	1	.
CCc1cccc(N=c2c([N+](=O)[O-])nn(-c3ccc(Cl)cc3)n2O)c1	95*	4	3	1	92*
C[C@H](NC(=O)C[C@@H]1C[C@H]2c3cc(NC(=O)CC4CC4)ccc3O[C@H]2[C@H](CO)O1)c1ccccc1	.	.	.	-1	.
COc1ccc(-n2c(-c3ccc(Br)cc3)c[n+]3c2CCc2ccccc2-3)cc1	0	-15	1	0	-13
O=C(C[C@@H]1C[C@H]2c3cc(NC(=O)CC4CC4)ccc3O[C@H]2[C@@H](CO)O1)NCc1ccncc1	.	.	.	-1	.
Cc1ccc(CN=c2c([N+](=O)[O-])nn(-c3ccc(Cl)cc3)n2O)cc1	-4	.	52*	-2	-2
Cc1noc(C)c1NC(=O)N(C)C[C@@H]1Oc2ccc(N(C)C)cc2C(=O)N([C@H](C)CO)C[C@H]1C	.	.	.	-3	.
Cc1ccc(S(=O)(=O)N(C)C[C@@H]2OCCCC[C@@H](C)Oc3ccc(NC(=O)CCC(F)(F)F)cc3C(=O)N([C@@H](C)CO)C[C@@H]2C)cc1	.	.	.	1	.
O=C(Nc1ccc(Cl)cc1C(=O)c1ccccc1)c1ccco1	3	-20	2	.	28
CCNC(=O)C[C@H]1CC[C@@H]2[C@@H](COc3ccc(NC(=O)c4ccc(C(F)(F)F)cc4)cc3C(=O)N2C)O1	.	.	.	10	.
Cc1ccccc1NC(=O)CSc1ccc(-c2ccccn2)nn1	2	-4	381*	1	12
COc1cc(NC(=O)CCc2nnc3ccc(N4CCC(C)CC4)nn23)cc(OC)c1	-2	-24	1	10*	2
O=S(=O)(c1ccc(Cl)cc1)N1CCN(Cc2ccc(O)c3ncccc23)CC1	-3	23	102*	1	12
N=c1c2c(-c3ccccc3)c(-c3ccccc3)n(Cc3ccccc3)c2ncn1CCO	-3	-14	1	.	91*
COc1ccc(CCN2C(=O)C=CC2=O)cc1OC	.	-35	138*	-2	.
Oc1ccc(-c2nc3ccccc3s2)c(O)c1	17	-67	244*	1	27
CCOC(=O)[C@@H]1[C@H]2COc3cc(OC)ccc3[C@@H]2N2C(=O)N(c3cccc(C)c3)C(=O)[C@]12C	.	-6	65*	1	.
CCOC(=O)Cn1c2ccccc2c2nc3ccccc3nc21	-1	-13	11	.	-6
COc1ccc(OCC(=O)Nc2ccc(N3CCN(C(=O)c4ccccc4)CC3)c(Cl)c2)cc1	3	-34	39*	1	2
SMILES	Sa RN4220 lethal	PrP 5UTR inh	PfHsp40 rescue	TcdB inh	ugtP null kill
CCN(CC)CCNc1cccc2sc3ccccc3c(=O)c12	.	.	.	2	.
Cc1ccccc1S(=O)(=O)N1CC[C@@H]2[C@H]1c1cc(-c3ccc(C#N)cc3)ccc1N(C)[C@H]2CO	.	.	.	0	.
COc1ccc(NC(=O)c2cc(C)nc3ccccc23)c(OC)c1	.	-20	0	12*	.
COc1ccc(OC)c(/C=N/n2c(-c3n[nH]c4c3CCC4)n[nH]c2=S)c1	.	-12	-1	4	.
Cc1ccc(C=NN2CCN(c3ccc(Cl)cc3)CC2)o1	13	.	.	.	2
COc1ccc2cc(C[C@@H]3CC[C@@H](CNC(N)=O)O3)ccc2c1	3	-28	38*	1	8
COc1ccc(/C=C2/SC(=S)N(NS(=O)(=O)c3ccc(C)cc3)C2=O)cc1	64	-18	0	1	82*
Cc1ccc(C(=O)NN=Cc2ccc(OC(=O)c3cccs3)cc2)cn1	-3	.	.	.	-6
C=CCn1c(SCC(C)=O)nc2scc(-c3ccco3)c2c1=O	4	-14	0	0	8
CCCC(=O)Nc1ccc2c(c1)OC[C@H](C)N(CCC(F)(F)F)C[C@H](C)[C@@H](OC)CN(C)C2=O	.	.	.	-13	.
